67 compounds from PubChem BioAssay AID1259324 (C. David Weaver Laboratory, Vanderbilt University, 2017) can be followed below.

Out of some 34,000 compounds screened, fewer than 10 were called active.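 How the source made its calls: active means primary screen hit, no activity in plain HEK293 cells, and in GIRK2-only cells above 5% efficacy rising with concentration; inactive means the rest, including fluorescent compounds.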 These entries were drawn from the full list.

G protein-activated inward rectifier potassium channel 2 (Homo sapiens), sequence (P48051 whole entry, looked up): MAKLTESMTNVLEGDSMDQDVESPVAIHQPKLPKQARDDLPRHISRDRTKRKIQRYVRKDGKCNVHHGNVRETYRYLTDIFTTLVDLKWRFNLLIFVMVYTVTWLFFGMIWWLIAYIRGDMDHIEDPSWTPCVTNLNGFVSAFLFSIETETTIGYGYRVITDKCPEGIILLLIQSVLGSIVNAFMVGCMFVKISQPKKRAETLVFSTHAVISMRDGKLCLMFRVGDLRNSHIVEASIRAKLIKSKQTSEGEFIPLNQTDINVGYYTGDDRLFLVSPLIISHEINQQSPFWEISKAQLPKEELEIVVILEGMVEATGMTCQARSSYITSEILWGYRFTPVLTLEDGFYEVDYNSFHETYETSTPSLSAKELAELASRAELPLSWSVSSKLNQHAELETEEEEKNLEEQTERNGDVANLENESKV

This assay has as its target G protein-activated inward rectifier potassium channel 2 (Homo sapiens) (UniProt P48051). Put plainly: activators of NPY4-receptor-primed GIRK2 channels, summary, cell-based, HEK293, thallium flux (AID 1259324). The conditions noted are these: HEK293 GIRK2/NPY4 cells, thallium flux fluorescence.
For `COc1ccc(NC(=O)c2ccc(C(F)(F)F)cc2)cc1N1CCCC1=O`, the compound was classed as inactive.
For the compound `O=C(NC1CC(=O)N(C2CC2)C1)c1ccc(-n2cccc2)cc1` (configuration not stated), the compound was called inactive.
As to `O=C(c1cccc(Cl)c1)N1CCOC(c2ccc(C(F)(F)F)cc2)C1` (configuration not stated), the compound was classed as inactive.
On to `CC1CCN(C(=O)CN2CCN(c3nccn3-c3cccc(Cl)c3)CC2)CC1`, for which the outcome was inactive.
Take `COc1cccc(C(=O)NNC(=O)c2ccc(=O)n(Cc3ccccc3)c2)c1OC`: the outcome was inactive.
Regarding `O=C(NCCCO)C(=O)Nc1ccc2c(c1)OCCO2`, the result was inactive.
Turning to `O=C(CSc1nc2ccsc2c(=O)n1CCc1ccccc1)Nc1ccccc1F`, the call was inactive.
For `COCCNc1oc2c(c1-c1ccc([N+](=O)[O-])cc1)c(=O)oc1ccc(C)cc12`, the result was inactive.
`O=C(CN1CCOCC1)Nc1ccccc1-c1nc2ccccc2[nH]c1=O`: the call was inactive.
As to `O=S1(=O)CCC(n2nc(-c3ccco3)cc2NS(=O)(=O)c2cccc(Cl)c2)C1` (configuration not stated), the compound was classed as inactive.
Turning to `CC(C)(C)OC(=O)C1=NN(c2ccc(Cl)cc2)c2ncccc2S1(=O)=O`, the outcome was inactive.
As for `CCn1nnc2c(NCc3ccccc3OC)ncnc21`, the outcome was inactive.
Take `Cc1ccc(C(CNC(=O)C(=O)NCc2ccccc2)N2CCOCC2)cc1` (configuration not stated): the outcome was inactive.
Turning to `CS(=O)(=O)N1CCN(CCNC(=O)c2ccc([N+](=O)[O-])o2)CC1`, the call was inactive.
Take `O=C(NCc1cccs1)C(=O)NCC1CCN(C(=O)/C=C/c2ccco2)CC1`: the compound was classed as inactive.
The same measure for `O=C(NCc1cccs1)C(=O)NCC1CCCO1` (configuration not stated): “inactive”; for `COc1ccc(OC)c(CNC(=O)c2snc(-c3cccc(F)c3)c2N)c1`: “inactive”.
Consider `COc1ccc(CCNC(=O)COc2ccccc2Br)cc1OC`, for which the call was inactive.
Turning to `COc1cc(C)c(C)cc1S(=O)(=O)N1CCN(c2ccc(-c3cccnc3)nn2)CC1`, the compound was classed as inactive.
As for `COc1ccc(S(=O)(=O)CCCC(=O)Nc2nc(-c3ccc([N+](=O)[O-])cc3)cs2)cc1`, the result was inactive.
For the compound `Cc1nc(NCCNC(=O)Nc2ccccc2)cc(-n2cccn2)n1`, the result was inactive.
In the case of `CCN1CCc2nc(-c3ccccc3)n(CC(=O)Nc3cc(OC)cc(OC)c3)c(=O)c2C1`, the outcome was inactive.
In the case of `O=C(NCCC1=CCCCC1)C(=O)Nc1cccc(N2CCCCC2=O)c1`, the result was inactive.
Regarding `O=C(CN1CC(c2nc(-c3ccsc3)no2)C1)NCCc1ccccc1`, the outcome was inactive.
As to `Cc1nn(-c2nc(C)c(C)c(=O)[nH]2)c(C)c1CCC(=O)Nc1ccc(C(F)(F)F)cc1`, the compound was classed as inactive.
`O=C(Cc1ccc(NS(=O)(=O)C2CC2)cc1)NCC(F)(F)F`: the compound was called inactive.
Consider `O=C(Cc1csc(-n2cccc2)n1)Nc1nc2ccccc2s1`, for which the call was inactive.
Regarding `Cc1cccc(NC(=O)N2CCN(c3ccc4nnc(C5CC5)n4n3)CC2)c1C`, the compound was called inactive.
Turning to `CCOc1ccc2nc(NC(=O)Cn3cnc(C(C)C)cc3=O)sc2c1`, the result was inactive.
`Cc1ccc(-n2ccnc2N2CCN(C(=O)c3ccccc3)CC2)cc1`: the compound was called inactive.
With `CS(=O)(=O)N1CCC(C(=O)Nc2nc3ccc(F)cc3s2)CC1` the entry was “inactive”; with `Cc1nc(-c2cccc(NC(=O)Cc3c(C)[nH]c(=O)[nH]c3=O)c2)cs1`, “inactive”; with `COc1cc(COCC2CCN(C(=O)/C=C/c3ccccc3Cl)CC2)cc(OC)c1`, “inactive”.
Regarding `O=C(c1ccc([N+](=O)[O-])o1)N1CCN(Cc2nnnn2-c2ccc(F)c(F)c2)CC1`, the compound was classed as inactive.
`CC(C)(C)CN(C(=O)c1ccco1)c1ccncc1`: the outcome was inactive.
In the case of `COc1ccccc1CNC(=O)C1CN(C(C)=O)C1`, the compound was classed as inactive.
For `Cc1ccccc1C(=O)NCCNC(=O)c1ccc(NC(=O)C(C)C)cc1`, the outcome was inactive.
The same measure for `O=C(Nc1cccs1)N1CCN(c2ccc(-c3ccco3)nn2)CC1`: “inactive”.
The same measure for `CC(C)CCn1nc2ccc(S(=O)(=O)N3CCOCC3)cn2c1=O`: “inactive”; for `Cn1nnc2c(N3CCN(C(=O)NCCOc4ccccc4)CC3)ncnc21`: “inactive”; for `COc1ccc(NC(=O)C(=O)NCCC(c2ccccc2)c2ccccc2)c(OC)c1`: “inactive”.
As for `Cc1ccc(Nc2ccc(NC(=O)/C=C/c3ccccc3)cc2)nn1`, the compound was classed as inactive.
With `CCOc1cccc2sc(N(CCN3CCOCC3)C(=O)c3ccco3)nc12` the entry was “inactive”; with `COc1ccc(C=O)cc1Cn1c(=O)n(CCCCC(=O)NCC(C)C)c(=O)c2ccccc21`, “inactive”; with `COc1cc(OC)cc(-n2c(-c3ccco3)nc3nc4ccccc4nc32)c1`, “inactive”.
Consider `Cc1ccc2nc(C3CC(=O)N(c4ccccc4)C3)[nH]c2c1` (configuration not stated), for which the compound was classed as inactive.
On to `COc1ccc(CCNC(=O)Cn2nc(-c3ccc(Cl)cc3)ccc2=O)cc1`, for which the call was inactive.
For `O=C(NN1CCOCC1)c1ccc(N2CCC(Cc3ccccc3)CC2)nn1`, the compound was classed as inactive.
In the case of `CS(=O)(=O)N1CCCCC1C(=O)Nc1nc(-c2ccccn2)cs1` (configuration not stated), the compound was classed as inactive.
As to `O=C(NCCCN1CCOC(c2ccccc2)C1)c1cc2ccccc2oc1=O` (configuration not stated), the compound was classed as inactive.
With `COc1ccc(NC(=O)NCC(C)(O)C2CC2)cc1OC` (configuration not stated) the entry was “inactive”; with `CSc1cccc(NC(=O)NCCNc2cc(-n3cccn3)ncn2)c1`, “inactive”; with `CSc1ccccc1CN1CCC(CNC(=O)c2ccc(S(=O)(=O)N(C)C)cc2)CC1`, “inactive”.
The same measure for `COc1ccc(N2C(=O)CN(CCC3=CCCCC3)C3CS(=O)(=O)CC32)cc1Cl` (configuration not stated): “inactive”; for `COc1cc(NC(=O)CSC2=NC3(CCCC3)N=C2c2ccccc2)cc(OC)c1`: “inactive”; for `Cc1ccc(N2CC(C(=O)NCC3CCN(S(=O)(=O)C4CC4)CC3)CC2=O)cc1C` (configuration not stated): “inactive”.
Turning to `Cc1cc(-c2nnc(NC(=O)C(c3ccccc3)c3ccccc3)o2)nn1C`, the call was inactive.
On to `CCOC(=O)CNC(=O)C1COCC(=O)N1Cc1ccccc1` (configuration not stated), for which the result was inactive.
Consider `COc1ccc(CCNC(=O)CCc2sc(C)nc2-c2cccs2)cc1`, for which the call was inactive.
With `O=S(=O)(N1CCCCCC1)N1CCN(c2ccccc2F)CC1`, the compound was called inactive.
On to `CCOC(=O)c1cn[nH]c1S(=O)(=O)NCc1ccccn1`, for which the compound was classed as inactive.
Regarding `CSc1cccc(-n2nnc(C(=O)OCc3nc(-c4ccccc4)oc3C)c2C)c1`, the result was inactive.
Regarding `CN(C)C(CNC(=O)C(C)(C)C)c1ccccc1Cl` (configuration not stated), the call was inactive.
As for `CC(C)CCn1nc2ccc(S(=O)(=O)N3CCCCC3)cn2c1=O`, the result was inactive.
Consider `COc1ccc(NC(=O)Cn2cc(-c3ccccc3)c(N(C)C)n2)cc1OC`, for which the compound was classed as inactive.
Consider `Cc1cc(NC(=O)C(=O)c2c(C)[nH]c3ccccc23)n(-c2nc(-c3cccs3)cs2)n1`, for which the compound was classed as inactive.
Turning to `COc1ccc(NC(=O)c2ccccc2SC)cc1N1CCCCC1=O`, the call was inactive.
